EBNA-1 inhibitor: blocks EBNA-1 binding to DNA; EBNA-1 DNA binding, fluorescence polarization; inhibition, % at 14.8 µM; 300,000 compounds, 0.34% hits; AID 1950; in the data active = inhibition above about 28%
NALP1 inh: NALP1 inhibition; inhibition, % at 10 µM; 280,000 compounds, 0.61% hits; S. cerevisiae NALP1/ASC/caspase-1 growth, X-gal OD620, 72 h; AID 2071; in the data active = inhibition mostly above about 24%, no sharp cut-off; inactive = mostly below about 32%
PolyA inh: yeast polyadenylation inhibition. S. cerevisiae SKY197-pL101 polyadenylation reporter, beta-gal luminescence; efflux-impaired pdr1/pdr3 knockout yeast; score 100 = 6 SD above DMSO. activity score, % at 12 µM. 300,000 compounds, 0.02% hits. AID 1875;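 active = lowest replicate activity score at least 50, where 100 means six control SD above control mean; inconclusive = lowest score under 50 but half or more replicates reach 50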;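 also: yeast exposed to compound for 9 h at 30 °C; higher score means more reporter readthrough which indicates perturbed polyadenylation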
NLRP3 yeast inh: NALP3 inhibition in yeast; Yeast reconstituted NLRP3/ASC/caspase-1, beta-gal luminescence, 24 h; inhibition, % at 10 µM; 330,000 compounds, 0.39% hits; AID 2825;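 active = inhibition of 50% or more; inactive = inhibition below 50%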;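 also: plate controls were induced DMSO wells for no effect and uninduced yeast grown without galactose for full effect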
dFosB act: mouse delta FosB homodimer activation; P13346; purified delta FosB, TAMRA-CDK5 oligo fluorescence polarization; percent of positive-control signal above neutral wells; activation, % at 25 µM; 340,000 compounds, 0.99% hits; AID 493131;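 active = mean activation above about 17%, with every replicate also reaching it, limit read from the data, passing the limit was not always enough; inconclusive = only one of the two conditions met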
Target sequence (P13346 whole entry, looked up): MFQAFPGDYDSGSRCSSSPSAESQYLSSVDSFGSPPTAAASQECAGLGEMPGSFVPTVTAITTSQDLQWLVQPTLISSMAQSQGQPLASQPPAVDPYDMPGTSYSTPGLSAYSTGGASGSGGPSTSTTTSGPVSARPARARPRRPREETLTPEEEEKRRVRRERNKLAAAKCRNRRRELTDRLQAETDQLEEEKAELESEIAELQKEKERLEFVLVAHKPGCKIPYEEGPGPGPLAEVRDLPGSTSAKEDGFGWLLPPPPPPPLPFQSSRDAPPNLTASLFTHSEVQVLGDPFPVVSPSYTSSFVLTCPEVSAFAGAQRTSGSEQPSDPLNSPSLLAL
ZTA DNA inh: counter-screen for EBNA-1 inhibitors: inhibitors of Epstein-Barr virus ZTA; AID 2234; inhibition, % at 11 µM; 320,000 compounds, 0.15% hits; ZTA-DNA binding, fluorescence polarization; in the data active = inhibition above about 33%
Target sequence (P03206 whole entry, looked up): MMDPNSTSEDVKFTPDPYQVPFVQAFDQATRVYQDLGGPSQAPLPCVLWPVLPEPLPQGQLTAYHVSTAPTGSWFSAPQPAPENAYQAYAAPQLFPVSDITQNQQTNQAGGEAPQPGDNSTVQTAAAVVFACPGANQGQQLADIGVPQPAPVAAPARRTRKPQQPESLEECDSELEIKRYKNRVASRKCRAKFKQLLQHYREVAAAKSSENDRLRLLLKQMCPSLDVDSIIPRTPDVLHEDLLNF
* marks the source's active call; other numbers are inactive results; ? = inconclusive; · = not tested or not shown. Sampled rows, rich in hits. Any-hit rate of the full collection: about 2.2%.

SMILES	EBNA-1 inhibitor	NALP1 inh	PolyA inh	NLRP3 yeast inh	dFosB act	ZTA DNA inh
C(=C\c1ccco1)/C=N/n1cnnc1	-7.7	21.5*	-19.7	-3.2	-2.2	-2.5
Cn1ccnc1SCC(=O)Nc1nc2c(F)c(F)c(F)cc2s1	4.0	36.3*	0.9	9.2	7.6	0.3
Cc1ccc(NC(=O)CN2C(=O)c3ccccc3C2=O)cc1	3.4	26.1	4.3	21.8	1.9	4.9
O=C(NC(=S)Nc1ccc2oc(=O)ccc2c1)c1cccc(F)c1	-7.8	22.5	6.7	17.8	1.4	-22.4
Cc1[nH]n(-c2ccccc2)c(=O)c1C(C[N+](=O)[O-])c1ccc(Cl)cc1 (centres undefined)	2.5	107.8*	-109.7	17.4	-5.1	-3.5
C/C(=N/NC(=O)CCC(=O)Nc1ccc(Br)cc1)c1ccc(Br)cc1	4.5	9.3	12.0	12.7	-5.7	-8.6
COc1ccc(-c2cc3cccc(OC)c3oc2=O)cc1	-0.2	15.0	-21.3	34.5	-18.8	-7.6
Cc1ccc(NC(=O)Cn2nnc(C(=O)Nc3ccc(F)c(Cl)c3)c2N)cc1	-17.6	37.0*	-13.2	4.7	?	-2.5
CN(C(=O)c1ccc(NC(=O)Cc2cccc(NC(=O)C3CCN(C(=O)C4CCCC4)CC3)c2)cc1)C1CC1	·	·	·	·	-2.8	·
Nc1nc(SCc2ccc(Cl)cc2Cl)nc2nc3c(cc12)CCCC3	28.8*	20.1	16.4	23.2	15.0	1.2
COc1ccc(-[n+]2c(C)cc(/C=C3\Sc4ccccc4N3C)cc2C)cc1	-4.9	28.4*	-15.5	12.4	28.6*	-26.6
O=C(Nc1scc(-c2ccccc2)c1C(=O)O)c1ccccc1F	1.0	-4.7	1.8	28.9	-1.0	-12.4
Cc1ccc(C(=O)OCC(=O)Nc2ccccc2)cc1NC(=O)c1ccco1	7.4	26.4	18.7	3.6	26.9*	11.3
CCOC(=O)/C=c1\s/c(=C\c2ccc(C)cc2)c(=O)n1CC(=O)NCc1ccco1	44.6*	21.5	-12.6	-1.0	-8.6	11.1
O=C(O)c1ccc(N/N=C/c2ccc(-c3ccccc3Cl)o2)cc1	-2.6	-1.6	-12.6	25.3	1.5	-4.7
COc1ccc(C(=O)N2CCOC2CNC(=O)C(=O)NCc2ccc3c(c2)OCO3)cc1 (centres undefined)	15.6	-22.2	11.9	8.0	0.1	-7.3
COc1ccc(NC(=O)CCCn2cnc3ccccc3c2=O)cc1	-4.2	-7.0	-1.0	7.5	-13.1	2.9
COc1ccc(-c2nc(SC(CC(=O)NCCO)c3cccs3)n[nH]2)cc1 (centres undefined)	-3.9	23.0	3.4	-7.4	-1.1	6.6
O=C(Nc1ccc(Oc2cccnc2)cc1)C1CCN(Cc2cccc(Cl)c2)CC1	-7.5	35.9*	8.9	25.4	-9.3	4.0
CSCCC(NC(=O)c1cccc(C)c1)C(=O)NNC(=O)c1cccs1 (centres undefined)	·	·	·	11.9	-1.3	·
CCc1c(-c2ccccc2)nc2sc3c(c2c1N)CCCC3	-3.0	6.1	-0.4	10.3	-4.6	5.5
COC(=O)[C@H](CC(C)C)N1Cc2cc(OC)cc(OC)c2-c2ccccc2S1(=O)=O	·	·	·	·	-11.3	·
CC(C)NC(=O)CC(c1ccccc1)c1cc(Br)ccc1O (centres undefined)	15.5	40.5*	-9.1	0.8	-3.8	9.4
CCOC(=O)c1cc2c(=Cc3ccc(N(C)C)cc3)c3ccccc3n2[n+]1C	·	·	·	·	45.7*	·
CCN1CCN(C(=O)C(Cc2ccccc2)NC(=O)c2ccc(Cl)c(S(=O)(=O)N(C)C)c2)CC1 (centres undefined)	·	·	·	-8.4	-6.1	·
SMILES	EBNA-1 inhibitor	NALP1 inh	PolyA inh	NLRP3 yeast inh	dFosB act	ZTA DNA inh
O=C(Nc1nc(-c2ccccn2)cs1)c1ccc(Cl)s1	-0.9	97.7*	14.2	-0.9	-14.3	-10.2
CCC(CC(C)(C)O)C(=O)NNC(=S)Nc1ccccc1 (centres undefined)	10.6	32.7*	-10.7	1.8	0.8	8.0
O=S(=O)(NCc1nnc2c(C(F)(F)F)cc(Cl)cn12)c1ccccc1	-8.7	2.3	22.1	4.8	-0.4	-6.1
Oc1c(Br)cc(Br)cc1/C=N/Nc1ccc(Cl)nn1	-4.0	40.7*	2.5	·	-1.7	-24.0
CC1CC(C)CN(C(=O)CSc2nnc(-c3ccc(Cl)cc3)o2)C1 (centres undefined)	0.2	34.8*	25.6	24.5	-3.6	-2.8
Cc1[nH]n(-c2ccccc2)c(=O)c1C(C[N+](=O)[O-])c1ccc(F)cc1 (centres undefined)	3.9	108.8*	-66.8	30.8	-4.7	13.2
N=c1c2c(ncn1Cc1ccco1)Oc1c(ccc3ccccc13)C2c1ccccc1 (centres undefined)	-9.3	62.8*	-16.0	20.6	?	12.6
Cc1nc(SCC(=O)N(CC(C)C)C2CCS(=O)(=O)C2)c(C#N)c(C)c1C (centres undefined)	·	·	·	13.7	-11.4	·
O=C(NCCCl)NNc1c(Cl)cc(Cl)cc1Cl	-15.5	30.7*	-0.1	10.6	2.0	6.1
O=C(CCC(=O)Nc1ccc(Br)cc1)N/N=C/c1ccccc1O	-5.7	-11.0	-0.9	6.1	28.9*	-6.2
CCC(=O)N1CCc2cc(S(=O)(=O)NCCC(=O)Nc3cc(C)cc(C)c3)ccc21	0.7	11.3	20.0	15.2	-1.6	3.4
COCCn1c(=NC(=O)C2COc3ccccc3O2)sc2cc(S(N)(=O)=O)ccc21 (centres undefined)	-9.5	31.0	2.9	2.1	-15.5	1.5
O=C(N/N=C/c1ccc(F)cc1)c1ccccc1	-13.5	31.9*	0.4	-0.5	-5.5	9.4
Cc1cc(Br)c(NC(=O)COC(=O)C2CCCCC2)c(Br)c1	·	·	·	4.7	-1.7	·
CC(C)N1C/C(=C/c2cccnc2)C(=O)/C(=C/c2cccnc2)C1	·	105.8*	·	·	-6.6	·
O=C(CSc1nccc(=O)[nH]1)NCc1ccco1	12.7	43.2*	-0.9	8.5	-0.7	0.2
OCCN1CCN(CC/C=C2/c3ccccc3Sc3ccc(Cl)cc32)CC1	1.3	·	·	25.6	17.0*	-10.2
CCOC(=O)c1c(CSc2cccs2)n(C)c2cc(Br)c(O)c(CN(C)C)c12	-4.4	15.6	-0.7	22.8	-14.2	-22.9
CCOC(=O)C1=C(COC(=O)C2CC(=O)N(c3ccccc3F)C2)NC(=O)NC1C (centres undefined)	·	·	·	9.8	-7.5	3.0
CCOc1ccc(NC(=O)CN2C(=O)NC3(CCCCCC3)C2=O)cc1	·	·	·	12.9	-6.5	·
N/C(Cc1ccc(Cl)cc1)=N\OC(=O)c1ccc2ccccc2c1	12.6	1.8	-35.1	18.4	-5.6	-12.9
Cc1ccccc1CN1C(=O)[C@H]2Cc3c([nH]c4ccccc34)C(C)(C)N2C1=O	-1.1	·	-11.9	1.4	-7.9	-5.8
Cc1c(N)cc2c(c1N)C(C)(C)CC2(C)C	·	·	·	·	4.8	·
c1ccc(-n2nnnc2-c2cnc(-c3ccncc3)nc2-c2cccs2)cc1	-9.8	21.6*	-11.3	9.8	-13.9	-3.0
